Bioassay records deposited in PubChem BioAssay by National Center for Advancing Translational Sciences (NCATS).
D2 PAM-1 = Beta-Arrestin HTS for Positive Allosteric Modulators of the Human D2 Dopamine Receptor: Potentiators; potentiation, % (concentration not given with the values); hit rate 0.23% among 360,000; DiscoveRx D2 beta-arrestin cells, luminescence, 90 min; 100% = 57 uM dopamine signal; D(2) dopamine receptor (Homo sapiens), P14416; in the data active = potentiation above about 50%; inconclusive = mostly about 30% to 49%
Target sequence (P14416 whole entry, looked up): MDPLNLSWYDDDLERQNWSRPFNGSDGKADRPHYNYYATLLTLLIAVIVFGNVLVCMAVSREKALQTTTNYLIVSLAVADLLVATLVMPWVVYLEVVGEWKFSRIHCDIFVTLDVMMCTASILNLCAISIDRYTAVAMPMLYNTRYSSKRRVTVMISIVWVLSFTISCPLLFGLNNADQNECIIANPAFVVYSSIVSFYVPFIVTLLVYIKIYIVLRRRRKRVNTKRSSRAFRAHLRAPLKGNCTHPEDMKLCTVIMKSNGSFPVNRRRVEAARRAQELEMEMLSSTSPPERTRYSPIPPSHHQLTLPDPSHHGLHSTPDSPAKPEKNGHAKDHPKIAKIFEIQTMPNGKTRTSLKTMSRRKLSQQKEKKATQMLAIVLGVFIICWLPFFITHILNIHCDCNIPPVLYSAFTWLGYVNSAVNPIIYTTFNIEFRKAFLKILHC
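D2 cells co-treated with compound plus 50 nM dopamine (EC20) for 90 min at 37 deg C to detect potentiation. Beta-arrestin recruitment was read as enzyme-fragment luminescence after 1 h at ambient temperature. Full response was set by 57 uM dopamine.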
D2 antag = HTS Assay for Allosteric Antagonists of the Human D2 Dopamine Receptor: Primary Screen for Antagonists; D(2) dopamine receptor (Homo sapiens), P14416; HEK293 TREx D2 cells, calcium flux, dopamine EC80; inhibition, % at 10 µM; hit rate 2% among 340,000; in the data active = inhibition above about 30%; inactive = below that, where a call was filed; also: 0% is about no effect
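Antagonism is scored as inhibition of an EC80 dopamine-evoked calcium signal in a force-coupled, tetracycline-inducible HEK293 T-REx D2 line, with compound present 180 s before agonist.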
D2 ag-1 = Beta-Arrestin HTS for Positive Allosteric Modulators of the Human D2 Dopamine Receptor: Agonists | hit rate 0.084% among 360,000 | activation, % (test concentration not listed) | AID 624465, 2012 | DiscoveRx PathHunter D2 beta-arrestin, luminescence, 90 min; 100% = 57 uM dopamine signal; in the data active = activation above about 40%; inconclusive = between about 15% and that limit
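Agonist mode: compounds alone added to overnight-plated D2 PathHunter cells for 90 min at 37 C, with 57 uM final dopamine (EC100) defining full response. Beta-arrestin recruitment detected by chemiluminescent reagent, read after 1 h at ambient temperature.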
D2 PAM-2 = HTS Assay for Positive Allosteric Modulators of the Human D2 Dopamine Receptor: Primary Screen for Potentiators; HEK293 T-REx D2, calcium flux, EC20 dopamine potentiation; potentiation, % at 10 µM; hit rate 0.34% among 340,000;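 active = potentiation over 3 SD above the plate norm, cut at about 30% in these data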; also: 0% is about no effect
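Cells plated with tetracycline inducer and held overnight at 30 C; calcium dye loaded 30–90 min at room temperature; baseline taken, compound added and read 180 s; EC20 dopamine then added and read 180 s.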
D2 ag-2 = HTS Assay for Allosteric Agonists of the Human D2 Dopamine Receptor: Primary Screen for Agonists | activation, % at 2 µM | hit rate 0.53% among 340,000 | D(2) dopamine receptor (Homo sapiens), P14416 | HEK293 T-REx D2 cells, calcium flux agonist mode;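 active = activation over 3 SD above normal in the single-dose calcium agonist read, cut at about 30% in these data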; also: 0% is about no effect
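In this primary screen, compounds producing a positive calcium signal within 180 s of addition to tetracycline-induced, force-coupled HEK293 Trex D2 cells are flagged; cells are dye-loaded with a no-wash calcium kit beforehand.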
Starred values were filed as active, the others as inactive; ? = inconclusive; . = not tested or not shown. Only some compounds are listed: those with a hit (about 2.4% of all), similar ones and a draw of the others.

SMILES | D2 PAM-1 | D2 antag | D2 ag-1 | D2 PAM-2 | D2 ag-2
O=C(Nc1ccc(C(F)(F)F)cc1Cl)c1ccc(Cn2cc(Br)cn2)o1 | -6 | 37* | 2 | -22 | 2
CCOc1ccc2c(c1)c(C(C)=O)c(C)n2-c1ccccc1 | -4 | 2 | -4 | -11 | 40*
CCc1nc2ccc(C(=O)NCCc3ccc(OC)cc3OC)cc2nc1CC | . | . | . | . | 0
COCCNC(=O)c1c[nH]c2ccc(S(=O)(=O)N3CCc4ccccc43)cc2c1=O | 17 | -4 | -1 | 8 | -1
N/C(=N\OC(=O)c1cccc(Cl)c1)c1cccnc1 | 138* | 19 | ? | 2 | 0
COc1ccc(CNC(=O)C2CCCN(S(=O)(=O)c3ccc4c(ccn4C)c3)C2)c(OC)c1 (configuration not stated) | . | . | . | -4 | 0
COC(=O)c1c(NS(=O)(=O)c2cccs2)sc2c1CCCC2 | -2 | 41* | -2 | 9 | 0
CCS(=O)(=O)N1CCc2cc(C(=O)NCc3ccc(Cl)cc3)ccc21 | . | . | . | -12 | 19
Cc1ccc(Cn2cc(S(=O)(=O)c3cccc(Cl)c3)c(=O)c3cc(F)c(N4CCCCC4)cc32)cc1 | . | . | . | 0 | .
CC(=O)Nc1ccc(N/C=C/C(=O)c2ccco2)cc1 | 2 | -9 | -3 | -15 | 0
CCOc1ccc(-c2nc(CSCC(=O)NCCc3ccc(OCC)c(OCC)c3)c(C)o2)cc1 | . | . | . | 12 | .
O=C(CN1C(=O)CSc2ccc(S(=O)(=O)N3CCOCC3)cc21)NCCCN1CCOCC1 | -6 | 9 | 0 | 6 | 0
CC(C)/C=C(/C(=O)c1ccc(Cl)cc1Cl)n1cncn1 | 21 | 2 | 46* | 6 | 1
NC(=S)N/N=C/c1ccc2ccccc2c1 | -17 | 48* | -2 | -13 | -1
Cc1ccc(NC(=O)c2ccc(CNS(=O)(=O)c3ccc4c(c3)C(C)(C)C(=O)N4C)cc2)cc1F | . | . | . | . | 0
Cc1cc(NC(=O)CSc2nc3cc(Cl)ccc3c(=O)n2CC(C)C)no1 | . | -8 | . | -4 | 1
CCOc1cccc(NC(=O)c2sc3nc(-c4ccc(F)cc4)ccc3c2N)c1 | . | . | . | 6 | .
CC(=O)c1cccc(NC(=O)c2ccc(Cl)c(S(=O)(=O)N3CCOCC3)c2)c1 | . | . | . | -7 | 0
CCc1cccc(NC(=O)Cn2nc3c4cc(F)ccc4n(Cc4cccc(C)c4)cc-3c2=O)c1 | . | . | . | 6 | 0
COc1ccccc1NC(=O)C1=C(C)Nc2nc(SCc3ccc(Cl)cc3)nn2C1c1ccccc1Cl (configuration not stated) | . | . | . | 14 | -1
Cc1cc(C(=O)OC(C)C(=O)Nc2nc(-c3ccccc3)cs2)c(C)o1 (configuration not stated) | 3 | -8 | -1 | 28 | -1
Cc1ccc(S(=O)(=O)NCCC(=O)NCc2cccnc2)cc1 | 4 | . | 6 | . | .
COc1ccc(C(C(=O)NC2CCCC2)N(CCC(C)C)C(=O)CCC(=O)Nc2cc(C)on2)cc1 (configuration not stated) | 2 | 35* | 2 | 3 | -1
CN1/C(=C\C=C(/C#N)C(=O)Nc2ccc(Cl)cc2)C(C)(C)c2ccccc21 | -16 | 9 | -2 | -20 | 40*
COc1ccc(OC)c(NCc2cccn2-c2nnc(N3CCCCC3)s2)c1 | . | . | . | 4 | -1
SMILES | D2 PAM-1 | D2 antag | D2 ag-1 | D2 PAM-2 | D2 ag-2
CCOc1ccc(NC(=O)CSc2nnc(C3CC3)n2C2CC2)cc1 | 2 | 43* | -7 | 4 | 0
COc1ccc2nc(SCc3cccnc3)c(C#N)cc2c1 | 6 | 2 | -2 | -1 | 0
COc1cc(S(=O)(=O)N2CCCCC2)ccc1NC(=O)c1ccncc1 | -2 | 37* | -2 | 3 | 0
COc1cc(C(=O)NC2CCCc3ccccc32)cc(OC)c1C (configuration not stated) | -4 | 55* | 1 | . | -3
Cc1ccc(N/C(N)=N/c2nc(C)cc(N3CCCCC3)n2)c(C)c1 | -18 | 35* | 6 | -19 | 8
O=S(=O)(NCCc1csc2nc(-c3ccccc3)nn12)c1ccc(Oc2ccccc2)cc1 | . | . | . | -2 | 1
O=C(c1ccccc1)c1ccc2c(c1)OCCOCCOCCOCCO2 | -7 | 50* | -3 | 10 | -2
CCCOc1ccc(C(=O)Nc2ccc(-c3cc4ccccc4oc3=O)c(C)c2)cc1 | . | . | . | -1 | 0
CCCN(CCC)C(=O)CSc1nnc2cc(C)c3ccccc3n12 | . | . | . | 3 | -1
COc1ccc(F)cc1C(=O)C1CCCN(Cc2c[nH]c3ccccc23)C1 (configuration not stated) | -2 | 67* | -3 | -20 | 0
COc1ccc(N2CC(C(=O)N/N=C/c3ccccc3)CC2=O)cc1 (configuration not stated) | -4 | -6 | -2 | 1 | 0
O=C(Oc1ccccc1C(=O)N1CCOCC1)c1cccc(Br)c1 | -12 | 47* | 0 | 3 | 0
COc1ccc(C(=O)Nc2ccc(O)c3ccccc23)cc1OC | 82* | . | ? | . | .
O=c1oc2c(O)cccc2cc1-c1nc2ccccc2[nH]1 | 15 | -115 | 5 | 0 | 149*
N/C(=N\OC(=O)c1ccco1)c1cccc([N+](=O)[O-])c1 | 81* | -5 | ? | -2 | 1
COc1ccc(C(=O)NCC(=O)N2CC=C(c3ccccc3)CC2)cc1OC | -5 | -7 | 4 | -9 | 0
Cc1c(O)ccc(NC(=O)/C=C/c2ccccc2)c1C | 1 | 35* | 1 | -9 | 0
COc1cc(OC)cc(C(=O)NC2CCN(CCCOc3ccccc3)CC2)c1 | -5 | 47* | -5 | -11 | 0
Cc1ccccc1NC(=O)Cc1nnc(NC(=O)Nc2ccccc2F)s1 | -8 | 14 | 3 | 4 | 1
COCCNC(=S)N/N=C(\C)c1ccc(C)c([N+](=O)[O-])c1 | -6 | 32* | 2 | -2 | -2
CCN(CC)c1ccc2c(C)c(Cl)c(=O)oc2c1 | -3 | -6 | 7 | 8 | 0
COc1ccccc1N1CCN(Cc2ccc(OC)c(OC)c2OC)CC1 | -44 | 81* | 1 | -30 | 1
O=C(Nc1cc(C(F)(F)F)ccc1-n1cncn1)c1ccc(F)cc1Cl | -10 | 35* | -1 | 4 | 0
